The text below walks through data of PubChem BioAssay AID2242 (National Center for Advancing Translational Sciences (NCATS), 2010).

Screen size: about 200,000 compounds; about 720 (0.36%) were called active. Another 8% or so got no clear call; they are omitted. Calls come from the whole dose curve; as a rule, active = well fitted activation curve with a large enough effect; inconclusive = small, poorly fitted or top-dose-only effect, or effect the other way, or another doubt; inactive = flat fitted curve, though single readings scatter. The list shows a part of the results.
Potency is the fitted concentration of half-maximal effect.

This assay concerns the target Lysosomal alpha-glucosidase (Homo sapiens) (UniProt P10253). The experiment in a line: qHTS Assay for Activators of Human alpha-Glucosidase as a Potential Chaperone Treatment of Pompe Disease. Note: nearly all actives have a fitted effect of over 80% in size. The following applies: purified enzyme, 4-MU-alpha-glucoside fluorescence, 20 min; series mostly up to 76.9 µM. An excerpt:
NIH Chemical Genomics Center [NCGC] NIH Molecular Libraries Probe Production centers Network [MLPCN] MLPCN Grant: 1R03MH084841-01 Assay Submitter (PI): Wei Zheng NCGC Assay Overview: Alpha-glucosidase is responsible for hydrolysis of terminal, non-reducing 1,4-linked alpha-D-glucose residues with release of alpha-D-glucose. It is a lysosomal hydrolase that is required for the degradation of a small percentage (1-3%) of cellular glycogen in human. Deficiency of this enzyme results in glycogen-storage disease type II (GSDII), also referred to as Pompe disease, an autosomal recessive disorder. Structurally normal glycogen is accumulated in lysosomes and cytoplasm in affected patients, primarily in muscle tissues. Excessive glycogen storage within lysosomes may interrupt normal functioning of other organelles and leads to cellular injury. In turn, this leads to enlargement and dysfunction of the entire organ involved (eg, cardiomyopathy and muscle weakness). It has reported that the improper folding and trafficking of alpha-glucosidase resulting from the genetic mutations may account for a significant number of Pompe patients. […] We optimized this alpha-glucosidase assay in 1536-well plate format for identifying the novel small molecule inhibitors with the structures other than the sugar analogs in order to develop the new pharmacological chaperones, but are also able to detect potential activators. In conjunction with assays against alpha-galactosidase (AID 1467), fluorogenic false positive compounds can be identified.
NCGC Assay Protocol Summary: This is a fluorogenic enzyme assay with 4-methylumbelliferyl-alpha-D-[…] as the substrate and human alpha-glucosidase as the enzyme preparation. Upon the hydrolysis of this fluorogenic substrate, the resulting product, 1. 4-methyllumbelliferone, can be excited at 365 nm and emits at 440 nm which can be detected by a standard fluorescence plate reader. Data were normalized to the controls for basal activity (without enzyme) and 100% activity (with enzyme). In the AC50 values were determined from concentration-response data modeled with the standard Hill equation. Assay buffer: 50 mM citric acid (titrated with potassium phosphate to pH 5.0), 0.005% Tween-20, pH 5.0. (pH 5.0 is an optimal condition for this enzyme assay) 1536-well assay protocol for the human alpha-glucosidase: (1) Add 2 ul/well of enzyme (4 nM final) (2) Add 23 nL compounds in DMSO solution. The final titration was 0.7 nM to 77 uM. (3) Add 1 ul of substrate (400 uM final) (4) Incubate at room temperature for 20 min. (5) Add 2 ul stop solution (1M NaOH and 1M Glycine mixture, pH 10) (6) Detect the assay plate in a ViewLux plate reader (PerkinElmer) with Ex=365 nm and Em=440nm. Keywords: Alpha-glucosidase, Pompe Disease, pharmacological chaperone, chaperone therapy, high throughput screening, alpha-glucosidase inhibitor, MLSMR, MLSCN, NIH Roadmap, qHTS and NCGC
(In general: In qHTS, concentration-response curves come from the screen itself.)
`COC(=O)c1c(N)n(CCCN2CCOCC2)c2nc3ccccc3nc12`: the Potency is 31.6 µM (active). Next, `CCOC(=O)c1cnc2sc3c(n2c1=O)CCCC3`: 39.8 µM (active); `Cc1cccc(-c2cc3nc(-c4ccccc4)cc(N4CCC5(CC4)OCCO5)n3n2)c1`: 35.5 µM (active).

On to `CCN1c2ccccc2-c2nc3ccccc3n2C1c1cccs1` (centres undefined), for which the Potency is 35.5 µM (active). Under `Cc1ccc2cc3c(nc2c1)N(c1ccccc1)CC3` stands 22.4 µM (active); under `O=C(Oc1cc2oc(=O)c3c(c2cc1Cl)CCCC3)c1cccs1`, 31.6 µM (active); under `CCCCn1c(NS(=O)(=O)c2ccc(C)cc2)c(S(=O)(=O)c2ccccc2)c2nc3ccccc3nc21`, 50.1 µM (active).

Take `CCOCCCn1c(=NC(C)=O)c(C(=O)OCC)cc2c(=O)n3ccccc3nc21`: the Potency is 39.8 µM (active). Under `CCOc1ccccc1N=c1oc2cc(O)ccc2cc1C(=O)NCC1CCCO1` (centres undefined) stands 31.6 µM (active); under `CCOC(=O)C1=C(C)NC2=C(C(=O)CCC2)C1c1cn(Cc2ccc(Cl)cc2Cl)nc1-c1ccccc1` (centres undefined), 31.6 µM (active). Next, `CCc1c(C)c2cc(Cl)c(O)c(CN(C)C)c2oc1=O`: 31.6 µM (active). Under `Cc1c(C)c2cc(Cl)c(O)c(CN3CCCCC3)c2oc1=O` stands 14.1 µM (active); under `Cc1nc2ccc(S(=O)(=O)Nc3ccc(-c4nc5cccnc5s4)cc3)cc2s1`, 35.5 µM (active).

With `COc1ccc(-c2cn3cccnc3n2)cc1F`, the Potency is 28.2 µM (active). Next, `CC1=C(C#N)C(c2cccnc2)C2=C(CCCC2=O)N1` (centres undefined): 25.1 µM (active). For `COc1ccc(CNc2oc(-c3cccc4ccccc34)nc2C#N)cc1`, the Potency is 28.2 µM (active). Next, `CCOC(=O)c1cc2c(=O)n3ccccc3nc2n(CCOC)c1=NC(=O)C(C)(C)C`: 35.5 µM (active).

`O=C(NC1CCC(O)CC1)c1cc(-c2ccco2)nc2ccccc12` (centres undefined): the Potency is 39.8 µM (active).

For `CCOC(=O)C1=C(C)NC2=C(C(=O)CC(C)(C)C2)C1c1cccc(C)n1` (centres undefined), the Potency was 35.5 µM (active). Consider `N#Cc1c(C(F)(F)F)cc(-c2ccc(F)cc2)[nH]c1=O`, for which the Potency was 35.5 µM (active). Next, `O=C(CN1C(=O)/C(=C\c2cccc(Cl)c2)Oc2ccccc21)N1CCN(c2ccccn2)CC1`: 3.98 µM (active); `O=C(Cc1cc(=O)oc2cc(O)ccc12)NCC1CCC(C(=O)O)CC1` (centres undefined): 35.5 µM (active); `CCOP(=O)(OCC)c1nc(/C=C/c2ccccc2)oc1NCc1ccc(OC)cc1`: 35.5 µM (active).

In the case of `COC(=O)c1ccc2c(=O)n(CCCCCC(=O)NCc3ccccn3)c(=O)[nH]c2c1`, the Potency is 31.6 µM (active). Under `CCN1CCN(C(=O)c2cc3c(=O)n4ccccc4nc3n2Cc2ccccc2)CC1` stands 31.6 µM (active). Under `CCc1c(C)c2cc(Cl)c(O)c(CN3CCCCC3)c2oc1=O` stands 31.6 µM (active); under `O=C(NCCN1CCOCC1)c1cc2c(=O)n3ccccc3nc2n1Cc1ccccc1`, 35.5 µM (active); under `COCCn1c(=O)[nH]c2cc(C(=O)NC(C)C)ccc2c1=O`, 35.5 µM (active). Next, `CC(C)OCCCn1c(-c2ccco2)nc2nc3ccccc3nc21`: 35.5 µM (active); `CN(C)Cc1c(O)ccc2c3c(c(=O)oc12)CCCCC3`: 35.5 µM (active); `CCn1cc(-c2ccnc3cc(C(=O)O)nn23)c(C)n1`: 39.8 µM (active). Take `c1ccc2c(NCC3CCCO3)nc(N3CCCCC3)nc2c1` (centres undefined): the Potency is 39.8 µM (active).

Consider `CCSc1nnc(-c2cc3c(s2)-c2ccccc2CC3)o1`, for which the Potency is 31.6 µM (active). For `COC(=O)c1cc2c(=O)n3ccccc3nc2n(C)c1=N`, the Potency is 25.1 µM (active).

With `C=CCn1cc(-c2ccccc2)cc(C#N)c1=O`, the Potency is 35.5 µM (active). Next, `C/C(=N\NC(=O)CC#N)c1cc2ccc(O)cc2oc1=O`: 35.5 µM (active); `Nc1ccc(-c2nc3ccc(N)cc3o2)cc1`: 35.5 µM (active). Under `N#Cc1cc2c(=O)n3ccccc3nc2n(-c2ccc(Cl)cc2)c1=O` stands 35.5 µM (active); under `COC(=O)Cc1cc(=O)oc2cc(O)ccc12`, 35.5 µM (active); under `CN1c2ccccc2-c2nc3ccccc3n2C1c1cccs1` (centres undefined), 35.5 µM (active).

Turning to `Nc1c(S(=O)(=O)c2cccs2)c2nc3ccccc3nc2n1CCc1ccccc1`, the Potency is 31.6 µM (active).

Turning to `Cc1cc(-n2c(=O)c(C#N)cc3c(=O)n4ccccc4nc32)no1`, the Potency is 35.5 µM (active). With `O=C(O)c1cc(-c2cccs2)nc2cc3c(cc12)OCCO3`, the Potency is 25.1 µM (active). Consider `CCCc1cc(=O)oc2c(CN3CCCC3)c(O)ccc12`, for which the Potency is 35.5 µM (active).

Take `CC(=O)Nc1ccc(S(=O)(=O)NCC(=O)OCc2cc(=O)oc3ccc4ccccc4c23)cc1`: the Potency was 35.5 µM (active). As for `CCN1CCCC1CNC(=O)c1ccc2c(=O)n(CCOC)c(=O)[nH]c2c1` (centres undefined), the Potency was 31.6 µM (active). Next, `CC(C)(C)c1cc(C(F)(F)F)c(C#N)c(=O)[nH]1`: 35.5 µM (active); `COC(=O)C1=CN(Cc2cccs2)C=C(C(=O)OC)C1c1cccc(Cl)c1`: 35.5 µM (active); `CN(C)c1c2ccccc2nc2c(F)c(F)c(F)c(F)c12`: 39.8 µM (active).
